# According to PubChem BioAssay AID1878 (Sanford-Burnham Center for Chemical Genomics, 2009):
# The whole screen tested about 1,000 compounds, of which about 200 (20%) were called active. The list is a sample of the results. Potency and affinity values are given separately. Unmarked numbers belong to inactive results. Rule as the data show it: active = inhibition above about 55%; inactive = the rest.
# Molecular target: Dual specificity protein phosphatase 3 (Homo sapiens) (UniProt P51452)
# Experiment: VHR1 phosphatase inhibitors, biochemical (AID 1878)
# Settings: recombinant VHR phosphatase, fluorogenic substrate; at 13.3 µM; active compounds read high
# Sequence of Dual specificity protein phosphatase 3 (Homo sapiens) (P51452 whole entry, looked up): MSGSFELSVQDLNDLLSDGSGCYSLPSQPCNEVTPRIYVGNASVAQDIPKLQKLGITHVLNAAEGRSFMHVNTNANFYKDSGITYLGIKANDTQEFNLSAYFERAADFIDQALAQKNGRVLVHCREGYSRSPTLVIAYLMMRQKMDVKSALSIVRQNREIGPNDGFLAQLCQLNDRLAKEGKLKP
row,Compound,inhibition
1,COc1ccc(C(=O)N2CCN(CCNC(=O)C(=O)Nc3ccc(Br)cc3)CC2)cc1,1.9%
2,O=C1CSC(c2cccc([N+](=O)[O-])c2)N1Cc1ccccc1 (stereo unspecified),3.2%
3,COc1ccc(C(=O)NCc2ccc(N3CCN(C)CC3)cc2)cc1,21.1%
4,CCN(CC)c1ccc(NC(=O)CCNS(=O)(=O)c2ccc3c(c2)CCC(=O)N3)c(C)c1,-13.1%
5,Cc1ccc(C(=O)O)cc1-c1ccc(/C=C2\SC(=O)N(CC(=O)Nc3ccccc3)C2=O)o1,45.6%
6,Cc1c(CCCN)c2ccccc2n1Cc1ccccc1,-12.5%
7,COc1ccc2c(c1)c(C(=O)N/N=C/c1ccc(OC)c(OC)c1)c(C)n2C,-4.6%
8,O=C(NCc1c(O)ccc2ccccc12)c1ccccc1,2.1%
9,C=CCNC(=O)N1c2ccccc2Sc2ccccc21,26.2%
10,CN(CCO)CCOCCOc1cccc2ccccc12,-15.7%
11,Cn1c(/C=C/c2ccc(Cl)cc2Cl)c([N+](=O)[O-])c(=O)n(C)c1=O,20.2%
12,O=C(N=C1SC2CS(=O)(=O)CC2N1Cc1ccccc1)C1CCCO1 (stereo unspecified),-9.5%
13,c1cc(-c2nnc3sc(C4CCCCC4)nn23)ccn1,-3.4%
14,Cc1ccc(-n2nc3c(=O)n(CCCC(=O)NCc4ccco4)nc(C)c3c2C)cc1,-4.7%
15,O=C(COc1ccccc1Cl)N1CCCCCCC1,-0.6%
16,COc1ccc(C(CC(=O)Nc2ccccn2)N2Cc3ccccc3C2=O)cc1 (stereo unspecified),2.3%
17,O=C(CNS(=O)(=O)c1cccc(Br)c1)NCC1CCCCC1,11.2%
18,O=C(Cn1nc(-c2ccccc2)ccc1=O)N1CCCCC1,-1.1%
19,CC(C)OCCCNC(=S)Nc1ccc(S(N)(=O)=O)cc1,54.9% (active)
20,O=C1CCCN1CCC(=O)N1CCCC(CO)(Cc2ccccc2)C1 (stereo unspecified),26.9%
21,O=C(CN1CCCCCC1)N/N=C/c1ccc2ccccc2c1,-6.1%

row,Compound,inhibition
1,COCCCNC(=O)Cn1cc(/C=C(\C#N)C(=O)NC2CC2)c2ccccc21,-8.8%
2,CCOc1ccccc1N(C(=O)c1ccco1)C(C(=O)NC1CCCC1)c1cccs1 (stereo unspecified),14.1%
3,Nc1nc(-c2cc(O)ccc2[N+](=O)[O-])cc(-c2ccccc2)c1[N+](=O)[O-],80.5% (active)
4,CCN1CCN(CCCNC(=O)CNC(=O)c2nn(-c3ccc(OC)cc3OC)c(=O)c3ccccc23)CC1,38.3%
5,CC(=O)Nc1nc(C)c(-c2nc3ccc([N+](=O)[O-])cc3[nH]2)s1,1%
6,Cn1c(=O)[nH]c(=O)c2c1nc(N1CCNCC1)n2Cc1ccccc1Cl,0.7%
7,CCC1CN(C(=O)NCc2ccc(F)cc2)c2ccccc2O1 (stereo unspecified),7.8%
8,COC(=O)C1=CN(Cc2ccc(OC)cc2)C=C(C(=O)OC)C1c1ccc(O)c(OC)c1,8.4%
9,CCC1CCCCN1CCCNC(=O)Cn1ncn2nc(-c3ccc(OC)cc3)cc2c1=O (stereo unspecified),-4%
10,C=CCN1C(=O)C2(OCCO2)c2cc(C)ccc21,-6.3%
11,Clc1ccc2ccc3cccnc3c2n1,-16.7%
12,O=C(Nc1ccncc1)c1cc(-c2ccccn2)nc2ccc(Br)cc12,84.4% (active)
13,COc1ccc(C(=O)/C=C2/C(=O)Nc3ccccc32)cc1OC,13.2%
14,Cc1cc(Cl)cc(Cl)c1OCCN1CCCC1,-2.7%
15,COc1ccc(OC)c(NC(=O)CCN2CCN(c3ccccc3OC)CC2)c1,6.9%
16,COC(=O)c1ccccc1NC(=O)c1cc2ccccc2o1,12.8%
17,COc1ccccc1CCNC(=O)CNC(=O)c1ccc2ccccc2c1,-4.1%
18,Cn1nc(-c2ccc(C(=O)Nc3ccc(F)cc3)cc2)c2ccccc2c1=O,96.2% (active)
19,C/C(=N\NC(=O)c1c(C)nc2ccccn12)c1ccccc1F,-12.4%
20,CCCC(=O)Nc1c(-c2ccc(C)cc2)c(=O)c2ccccc2n1C,2.1%
21,COc1cc(OC)nc(Oc2ccc(N)c(C)c2)n1,17.4%

row,Compound,inhibition
1,Cc1cccc(NC(=O)Cc2nnc(NC(=O)Nc3ccccc3F)s2)c1,16.3%
2,C/C=C/c1ccc(OCC(O)CNCCc2ccc(OC)cc2)c(OC)c1 (stereo unspecified),11.7%
3,O=S(=O)(Nc1ccc2ccccc2n1)c1ccccc1Cl,3.5%
4,O=C(Cn1ncc2c([nH]c3ccccc32)c1=O)N1CCOCC1,16.5%
5,Cc1ccc(CN2C(=O)CC(Nc3ccc(N4CCOCC4)cc3)C2=O)cc1 (stereo unspecified),1.9%
6,CSc1sccc1/C=C(/C#N)C(=O)c1ccco1,28.9%
7,O=C(CSc1nc(-c2ccc(F)cc2)nc2c1Cc1ccccc1O2)Nc1cccc(C(=O)O)c1,96.6% (active)
8,COc1ccc(/C=N\NC(=O)c2cc(O)c(O)c(O)c2)cc1CN1CCN(c2ccc(F)cc2)CC1,-34.7%
9,COc1ccc(CC(=O)Nc2cccc3c2CCCC3)cc1,-12.1%
10,COc1ccc(Nc2nc(-c3sc(C)nc3C)cs2)c(OC)c1,23%
11,Cc1ccc(-c2nnn3c2nc(NCCc2ccc(S(N)(=O)=O)cc2)c2ccccc23)cc1,98.7% (active)
12,Cc1ccc2oc(C(=O)N3CCN(C)C[C@@H]3C(C)C)c(C)c2c1,-13.8%
13,Cc1ccc(NC(=O)C2CCN(C(=O)c3ccco3)CC2)cc1,-5.8%
14,NS(=O)(=O)c1ccc(NC(=S)NC2CCCCCC2)cc1,56.7% (active)
15,COc1cccc(NC(=O)CCc2nc(-c3cccs3)no2)c1,11.2%
16,Cc1c(C(=O)N2CCCCC2)c(S(=O)(=O)N2CCN(c3ccc(F)cc3)CC2)c(C)n1C,-7%
17,COc1ccccc1N(CC(O)CN1CCC(C)CC1)S(=O)(=O)c1ccccc1 (stereo unspecified),-7.2%
18,COC(=O)c1sccc1NC(=O)Nc1ccc(C)cc1C,-7.1%
19,CCn1cc(CCC(=O)NCCN2CCOCC2)c2ccccc21,-13.7%
